Screens deposited in PubChem BioAssay by Broad Institute.
PfHsp90 yeast 2 – growth inhibition of PfHsp90-expressing yeast, primary screen, antimalarial PfHsp90 inhibitor project, S. cerevisiae, BacTiter-Glo luminescence, single point, set 2 | 0.32% of 310,000 active | BacTiter-Glo ATP, 48 h; yeast lacking PDR1 and PDR3 efflux regulators | inhibition, % at 9.4 µM;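 active means every replicate shows inhibition above about 80%, whatever the replicate mean, limit read from the data; inconclusive means mean inhibition reaches the set limit but some replicate falls short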;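 further: 0% = DMSO neutral controls and 100% = 20 µM radicicol positive controls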
CSC inhib – cancer stem cell viability inhibitors, primary screen, luminescence; cancer stem cell-like cells viability; inhibition, % at 7.5 µM; 1.1% of 300,000 active; AID 2717, 2010; in the data active means inhibition above about 75%; inconclusive means no clear call, values can overlap the other calls; tested in HMLE shEcad cells
Calb FLC – C. albicans growth inhibition with fluconazole, primary screen, CaCi-2 strain, Alamar Blue fluorescence | growth inhibition, % (concentration not given with the values) | 0.57% of 300,000 active | C. albicans CaCi-2 (fluconazole-resistant clinical isolate) + fluconazole, 48 h;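 active means growth inhibition above about 58% in most replicates, limit read from the data, passing the limit was not always enough; inconclusive means exactly half the replicates above a set limit; inactive means most replicates below a set limit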;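 further: all wells also contain fluconazole at 8 µg/ml as a sub-toxic cotreatment; 0% = median of DMSO wells and 100% = median of geldanamycin control wells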
Beta apoptosis – inhibitors of cytokine-induced beta cell apoptosis, primary screen, luminescence. INS-1E cytokine-induced death, ATP luminescence, 48 h; percent of positive-control rescue, neutral wells zero. protection from apoptosis, % (no concentration beside the values). 0.8% of 300,000 active. AID 435005, 2010;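 active means Every replicate reaches about 75%, or at least half do and their mean reaches it too, limit read from the data; inconclusive means At least half of replicates reach the limit but their mean does not; inactive means Under half of replicates reach the limit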;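 further: 0% = cytokine-treated negative control wells and 100% = positive control rescue; higher means more ATP so stronger rescue from cytokine killing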
Shn3 3UTR inh – reduction of Shn3 3'UTR firefly luciferase signal, primary screen, Schnurri-3 inhibitor project, cell-based, Clone20 osteoblasts, set 2. Clone20 osteoblast Shn3 3'UTR firefly luciferase, 24 h. inhibition, % at 12.5 µM. 0.52% of 360,000 active;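 active means mean inhibition of at least 75% with every replicate also reaching 75%; inconclusive means mean inhibition at least 75% but some replicate below; inactive means mean inhibition below 75%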;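 further: 0% = median of neutral control wells and 100% = pilot-screen positive control compound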
The depositor's hits bear a star; ? = inconclusive; · = not tested or not shown. In the library only some 2.2% were active in any assay of this set; here they are far more common.

SMILES	PfHsp90 yeast 2	CSC inhib	Calb FLC	Beta apoptosis	Shn3 3UTR inh
Cc1oc(-c2cccs2)nc1CN1CCN(Cc2ccc(F)c(F)c2)C(CCO)C1 (stereo not given)	10	9	84*	1	-19
CCOC(=O)c1nc2c(ccc3ccccc32)cc1C	·	-5	-2	4	-32
CC(C)(C)OC(=O)[C@H](Cc1ccccc1)NC(=O)c1[nH]cnc1C(=O)Nc1cccc(Cl)c1	9	97*	4	22	3
O=[N+]([O-])c1ccc(O)c(-c2cc(C(F)(F)F)nc(-c3ccccc3)n2)c1	14	88*	4	119*	90*
CN(c1ccccc1)c1ccc(/C=C/[N+](=O)[O-])cc1	106*	-1	18	89*	94*
COc1ccc(C2(c3ccc(OC)cc3)NC(=O)N(CC(=O)Nc3ccc(OC)c(OC)c3)C2=O)cc1	-17	-10	5	·	15
O=C1C2CCCCN2C(=O)N1CCCCN1CCN(c2cccc(Br)c2)CC1 (stereo not given)	22	-1	-4	-4	-12
O=C(Cc1ccc(Cl)cc1)Nc1cc(Cl)ccn1	-43	5	5	-2	-12
O=S(=O)(c1cc(F)ccc1F)N1CCN(c2ccccn2)CC1	-20	-11	2	2	-6
Cc1ccc(NN2C(=O)C=C(c3ccc(Cl)cc3)C2=O)cc1	120*	62	-40	-5	99*
CC(C)c1nnc(NC(=O)CCS(=O)(=O)c2nc(-c3cccs3)cc(C(F)(F)F)n2)s1	·	45	3	-4	99*
CC(=O)c1ccc(Sc2nnnn2-c2ccccc2)c([N+](=O)[O-])c1	-10	39	42	-8	21
Cc1cc(C)cc(OCC(O)CN2CCC(CN3C(=O)c4cccc5cccc(c45)C3=O)CC2)c1 (stereo not given)	-4	24	6	78*	73
CCCC(O)(c1ccc(Cl)cc1)C(CN1CCOCC1)c1ccccc1 (stereo not given)	5	·	0	·	-4
O=C(COc1ccc(Cl)cc1)Nc1ncc([N+](=O)[O-])s1	-7	·	98*	·	-30
CCOc1ncccc1C(=O)OCC(=O)N(CC)c1ccccc1	·	-14	-4	-4	-3
COc1ccc(N/N=C(/C#N)S(=O)(=O)c2nsc(C)c2C#N)cc1	14	3	-6	-2	-16
Cc1cc(N2CCCC2=O)cc(C)c1S(=O)(=O)NCCOc1ccc(C(C)(C)C)cc1	4	7	18	109*	?
COc1cc(/C=C/c2ccc3cccc(O)c3n2)c(Br)cc1O	-78	96*	15	39	-10
CC1=Nc2ccccc2/C1=C/c1nc(-c2ccc(C)s2)oc1O	-9	1	-5	-4	-26
CCC(=O)NC(c1ccc(C)cc1)c1cc(Cl)c2cccnc2c1O (stereo not given)	71	·	·	88*	79
CCN1C(=O)[C@H]2[C@@H](c3ccc(C(F)(F)F)cc3)N[C@]3(CCCN(Cc4ccc(Cl)cc4)C3=O)[C@H]2C1=O	·	·	·	·	31
CC1CN(C(=O)c2ccc(N3CCCCC3)c([N+](=O)[O-])c2)CC(C)O1 (stereo not given)	·	-6	?	-4	-6
CCOC(=O)c1c(NC(NC(=O)C(C)C)C(Cl)(Cl)Cl)sc2c1CCC2 (stereo not given)	37	101*	-1	5	8
O=C1c2ccccc2CN1Cc1ccccc1	-14	-2	-11	-3	14
SMILES	PfHsp90 yeast 2	CSC inhib	Calb FLC	Beta apoptosis	Shn3 3UTR inh
Cc1ccc2nc(N3CCN(c4cccc(C)c4C)CC3)c3nnnn3c2c1	-22	17	-4	·	7
CC(C)c1ccc(NC(=O)COC(=O)c2nn(C)c(=O)c3ccccc23)cc1	2	-4	·	0	-3
CC(NC(=O)c1ccc(Br)cc1)c1ccc2c(c1)CCCC2 (stereo not given)	105*	-5	1	-6	6
Cc1ccc(Cl)cc1NC(=O)c1cc2ccccc2cc1O	-34	28	3	104*	73
CCN(CC)c1ccc2cc(S(=O)(=O)c3ccc(Cl)cc3)c(=O)oc2c1	9	99*	9	5	20
CCOC(=O)c1c(Nc2ccccc2)sc(/C=C2\C=Nc3ccccc32)c1O	19	1	-4	-9	78
Cc1cc(C)c2c(CC(=O)NC3CCS(=O)(=O)C3)coc2c1 (stereo not given)	9	-2	-15	-5	3
O=C(NC(=S)N(CCO)Cc1ccccc1)c1ccc(F)cc1Cl	-9	-15	2	-1	11
CCN(CCn1cccn1)C(=O)C1CCC(=O)N(CCN2CCOCC2)C1 (stereo not given)	9	10	4	0	2
COc1ccc(S(=O)(=O)NCC(=O)NCCc2ccc(OC)c(OC)c2)cc1	·	-6	-2	-16	-5
Cc1ccc2[nH]c3c(N4CCN(Cc5ccccc5)CC4)ncnc3c2c1	4	23	61	69	90*
CCCCOc1ccc(S(=O)(=O)N2CCN(C)CC2)cc1	11	5	-9	·	-91
COc1ccc(N=Cc2nc(-c3ccco3)oc2O)cc1	5	1	-5	-2	-57
O=C(Nc1cccnc1Cl)c1cccs1	-42	-5	17	4	-10
O=C(Nc1ccc(NC(=O)c2cccs2)cc1)c1cccs1	10	-5	?	0	-125
C/C(=N\NC(N)=S)c1cc(-c2ccccc2)c(-c2ccccc2)s1	-42	99*	5	·	7
COc1ccc(C(N)c2csc(Nc3ccc(S(C)(=O)=O)cc3)n2)cc1 (stereo not given)	·	·	·	·	6
CCCN(CCC)C(=O)Cc1ccc(F)cc1	·	·	-4	-3	7
O=C1C(C2=NC(C(=O)O)C3C(=O)N(c4ccccc4)C(=O)C23)=C(O)c2ccccc21 (stereo not given)	·	-2	?	-4	2
CN(C)C(CNC(=O)c1cccc(S(=O)(=O)Nc2ccccc2Cl)c1)c1ccccc1 (stereo not given)	-27	·	·	·	-1
O=C(Nc1cc(C(F)(F)F)ccc1-n1cncn1)c1ccc([N+](=O)[O-])o1	-36	·	16	-10	-3
CC(=O)n1c2c(c3ccccc31)OC(N)=C(C#N)C2c1cccc(Cl)c1Cl (stereo not given)	·	76*	11	15	12
CCC(=O)NC(c1cccs1)c1cc([N+](=O)[O-])c2cccnc2c1OC (stereo not given)	·	·	·	·	-2
CSc1ccc(/C=C/C(=O)Nc2ccccc2)cc1	31	38	119*	1	46
CN(C)S(=O)(=O)Oc1cccc(C(=O)Nc2ccc(Cl)cc2)c1	?	10	87*	2	43
Cc1cc(C2=NNC(=NC3CCCCC3)SC2)c(C)n1-c1c(C)n(C)n(-c2ccccc2)c1=O	-4	-9	-42	8	-13
CCOc1ccc(/C(C)=N/NC(=O)c2nnn(-c3nonc3N)c2-c2cccs2)cc1	9	10	10	2	8
O=C1c2cccc3cccc(c23)C(=O)N1CC1CCN(CC(O)COc2ccc3ccccc3c2)CC1 (stereo not given)	19	103*	-5	70	48
CCOC(=O)C(=NC1CCS(=O)(=O)C1)NNc1ccccc1Cl (stereo not given)	40	3	-9	1	12
